Test results as given in PubChem BioAssay (EPA / NIEHS).
Active and inactive are the calls of the source. Rule for the calls: active = hit-call score of the fitted dose curve at least 0.9, where 1 is the maximum; inactive = score below 0.9.

Experiments:
[1] = read-out: Macrophage colony-stimulating factor (MCSF), CSF1 (gene 1435); experiment: BSK_hDFCGF_MCSF: BioMAP Diversity Plus: hDFCGF Assay for Macrophage colony-stimulating factor (MCSF) Biomarker Activity (AID 2283060); details: primary human foreskin fibroblasts; actives raise or lower the signal
Procedure, shortened: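 Human foreskin primary fibroblasts were treated with test chemical for 24 h, and M-CSF was then measured by ELISA. Data were fitted bidirectionally against DMSO as the negative control and activity baseline.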

[2] = BSK_hDFCGF_SRB: Viability Assessment in the BioMAP Diversity Plus: hDFCGF Assay (AID 2283061); details: primary human foreskin fibroblasts;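 note: cells exposed to compound for 24 h before the read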
Procedure, shortened: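 Human foreskin primary fibroblasts were treated with compound and assessed 24 h after dosing. Total protein was measured by sulforhodamine B staining (0.1% SRB after 10% TCA fixation, 560 nm read) as a cytotoxicity marker, with bidirectional fitting against DMSO baseline.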

[3] = read-out: TIMP metallopeptidase inhibitor 1 (TIMP1), TIMP1 (gene 7076); experiment: BSK_hDFCGF_TIMP1: BioMAP Diversity Plus: hDFCGF Assay for TIMP metallopeptidase inhibitor 1 (TIMP1) Biomarker Activity (AID 2283062); details: primary human foreskin fibroblasts; actives raise or lower the signal
Procedure, shortened: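 Primary human foreskin fibroblasts in the hDFCGF system were dosed with compound for 24 h, then TIMP-1 was measured by ELISA. Activity was fitted bidirectionally relative to DMSO control; parallel SRB staining assessed cytotoxicity.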

[4] = read-out: Monokine induced gamma interferon (MIG), CXCL9 (gene 4283); experiment: BSK_hDFCGF_MIG: BioMAP Diversity Plus: hDFCGF Assay for Monokine induced gamma interferon (MIG) Biomarker Activity (AID 2283063); details: primary human foreskin fibroblasts; actives raise or lower the signal
Procedure, shortened: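 ELISA read-out of MIG from primary human dermal fibroblasts 24 h post-dosing. Gain or loss of signal fitted bidirectionally, DMSO as baseline.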

[5] = read-out: Matrix Metallopeptidase 1 (MMP1), MMP1 (gene 4312); experiment: BSK_hDFCGF_MMP1: BioMAP Diversity Plus: hDFCGF Assay for Matrix Metallopeptidase 1 (MMP1) Biomarker Activity (AID 2283064); details: primary human foreskin fibroblasts; actives raise or lower the signal
Procedure, shortened: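 ELISA read-out of MMP1 from human foreskin fibroblasts (primary skin cells), 24 h post-dose. Gain or loss of signal was fitted bidirectionally versus DMSO negative control; cytotoxicity was checked by SRB in parallel cultures.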

[6] = read-out: Plasminogen activator inhibitor-1 (PAI1), SERPINE1 (gene 5054); experiment: BSK_hDFCGF_PAI1: BioMAP Diversity Plus: hDFCGF Assay for Plasminogen activator inhibitor-1 (PAI1) Biomarker Activity (AID 2283066); details: primary human foreskin fibroblasts; actives raise or lower the signal
Procedure, shortened: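 Human skin fibroblast cultures receive chemical for 24 h before PAI-1 is measured by ELISA; signal changes are fitted bidirectionally against DMSO-treated wells.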

[7] = read-out: Intercellular Adhesion Molecule 1 (ICAM1), ICAM1 (gene 3383); experiment: BSK_KF3CT_ICAM1: BioMAP Diversity Plus: KF3CT Assay for Intercellular Adhesion Molecule 1 (ICAM1) Biomarker Activity (AID 2283067); details: primary human keratinocytes with fibroblasts; actives raise or lower the signal
Procedure, shortened: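 Human keratinocyte plus foreskin fibroblast primary co-culture was exposed to chemical for 24 h. ICAM-1 was then quantified by ELISA, and the data were fit bidirectionally against DMSO as the negative control and baseline.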

[8] = read-out: Interferon-gamma inducible Protein 10 (IP10), CXCL10 (gene 3627); experiment: BSK_KF3CT_IP10: BioMAP Diversity Plus: KF3CT Assay for Interferon-gamma inducible Protein 10 (IP10) Biomarker Activity (AID 2283068); details: primary human keratinocytes with fibroblasts; actives raise or lower the signal
Procedure, shortened: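 Signal is secreted/surface IP-10 by ELISA in a human primary skin co-culture of keratinocytes and foreskin fibroblasts, taken 24 h post-dosing; DMSO served as negative control.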

[9] = BSK_KF3CT_SRB: Viability Assessment in the BioMAP Diversity Plus: KF3CT Assay (AID 2283069); details: primary human keratinocytes with fibroblasts
Procedure, shortened: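 SRB read-out at 560 nm (0.1% stain, TCA-fixed cells) gauges overt cytotoxicity in a human skin keratinocyte–fibroblast co-culture 24 h post-dosing. Signal change was fitted bidirectionally relative to DMSO control.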

[10] = read-out: Interleukin-1 alpha (IL1a), IL1A (gene 3552); experiment: BSK_KF3CT_IL1a: BioMAP Diversity Plus: KF3CT Assay for Interleukin-1 alpha (IL1a) Biomarker Activity (AID 2283070); details: primary human keratinocytes with fibroblasts; actives raise or lower the signal
Procedure, shortened: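 Primary skin co-culture (keratinocytes, foreskin fibroblasts), 24 h exposure; ELISA for IL-1a; bidirectional curve fit vs DMSO.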

[11] = read-out: Transforming growth factor beta 1 (TGFb1), TGFB1 (gene 7040); experiment: BSK_KF3CT_TGFb1: BioMAP Diversity Plus: KF3CT Assay for Transforming growth factor beta 1 (TGFb1) Biomarker Activity (AID 2283072); details: primary human keratinocytes with fibroblasts; actives raise or lower the signal
Procedure, shortened: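 TGF-b1 ELISA on a 24 h dosed co-culture of human keratinocytes and foreskin fibroblasts; cytotoxicity tracked in parallel cultures by SRB staining.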

[12] = read-out: C-C motif chemokine 2 (Homo sapiens) (UniProt P13500); experiment: BSK_KF3CT_MCP1: BioMAP Diversity Plus: KF3CT Assay for Monocyte Chemoattractant Protein 1 (MCP1/CCL2) Biomarker Activity (AID 2283073); details: primary human keratinocytes with fibroblasts; actives raise or lower the signal
Procedure, shortened: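 Human keratinocyte plus foreskin fibroblast primary co-culture exposed to chemical for 24 h. MCP-1 levels measured by ELISA. Bidirectional curve fitting relative to DMSO negative control as baseline.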

[13] = read-out: Matrix Metallopeptidase 9 (MMP9), MMP9 (gene 4318); experiment: BSK_KF3CT_MMP9: BioMAP Diversity Plus: KF3CT Assay for Matrix Metallopeptidase 9 (MMP9) Biomarker Activity (AID 2283074); details: primary human keratinocytes with fibroblasts; actives raise or lower the signal;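 for AC50: MMP9 protein level quantified by ELISA in the co-culture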
Procedure, shortened: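 ELISA read-out of MMP-9 at 24 h post-dosing in a co-culture of human skin keratinocytes and foreskin fibroblasts. Gain or loss of signal was fitted in both directions against DMSO.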

[14] = read-out: urokinase plasminogen activator (uPA), PLAU (gene 5328); experiment: BSK_KF3CT_uPA: BioMAP Diversity Plus: KF3CT Assay for urokinase plasminogen activator (uPA) Biomarker Activity (AID 2283075); details: primary human keratinocytes with fibroblasts; actives raise or lower the signal
Procedure, shortened: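 Skin co-culture (keratinocytes + foreskin fibroblasts), human primary; 24 h post-dose; uPA by ELISA; gain/loss fit vs DMSO baseline.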

CD40, CD40 (gene 958) = experiment: BSK_LPS_CD40: BioMAP Diversity Plus: LPS Assay for CD40 Biomarker Activity (AID 2283076); details: primary human HUVEC with PBMC; actives raise or lower the signal
Procedure, shortened: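 Primary human umbilical vein endothelial cells co-cultured with peripheral blood mononuclear cells, LPS-stimulated, were dosed with chemical and read 24 h later. CD40 levels were measured by ELISA and fitted bidirectionally against DMSO as negative control and baseline.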

[15] = read-out: E-selectin (Homo sapiens) (UniProt P16581); experiment: BSK_LPS_Eselectin: BioMAP Diversity Plus: LPS Assay for Eselectin Biomarker Activity (AID 2283077); details: primary human HUVEC with PBMC; actives raise or lower the signal
Procedure, shortened: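 Human umbilical vein endothelial cells co-cultured with peripheral blood mononuclear cells under LPS stimulation; E-selectin measured by ELISA 24 h after chemical dosing. Activity fitted bidirectionally against DMSO as negative control and baseline.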

[16] = read-out: Interleukin-8 (IL8), CXCL8 (gene 3576); experiment: BSK_LPS_IL8: BioMAP Diversity Plus: LPS Assay for Interleukin-8 (IL8) Biomarker Activity (AID 2283078); details: primary human HUVEC with PBMC; actives raise or lower the signal
Procedure, shortened: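 Human umbilical vein endothelial cells co-cultured with PBMC were stimulated with LPS; IL-8 levels were measured by ELISA 24 h after chemical dosing. Activity was fitted bidirectionally against DMSO as negative control and baseline.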

[17] = BSK_LPS_SRB: Viability Assessment in the BioMAP Diversity Plus: LPS Assay (AID 2283079); details: primary human HUVEC with PBMC;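 note: total protein by sulforhodamine B absorbance as a cytotoxicity measure; measured one day after compound addition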
Procedure, shortened: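 Human umbilical vein endothelial cells co-cultured with PBMC (LPS system) were dosed for 24 h. Total protein was stained with 0.1% sulforhodamine B after 10% TCA fixation, read at 560 nm, and fitted bidirectionally against DMSO baseline.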

[18] = read-out: Vascular cell adhesion molecule 1 (VCAM1), VCAM1 (gene 7412); experiment: BSK_hDFCGF_VCAM1: BioMAP Diversity Plus: hDFCGF Assay for Vascular cell adhesion molecule 1 (VCAM1) Biomarker Activity (AID 2283065); details: primary human foreskin fibroblasts; actives raise or lower the signal
Procedure, shortened: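 Primary human foreskin fibroblasts (hDFCGF system) were dosed with chemical and VCAM-1 was measured by ELISA 24 h later. Bidirectional curve fitting used DMSO as negative control and activity baseline.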

[19] = read-out: TIMP metallopeptidase inhibitor 2 (TIMP2), TIMP2 (gene 7077); experiment: BSK_KF3CT_TIMP2: BioMAP Diversity Plus: KF3CT Assay for TIMP metallopeptidase inhibitor 2 (TIMP2) Biomarker Activity (AID 2283071); details: primary human keratinocytes with fibroblasts; actives raise or lower the signal
Procedure, shortened: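 Measurements come from ELISA detection of TIMP-2 at 24 hours in a dosed human keratinocyte and foreskin fibroblast co-culture. DMSO serves as negative control and baseline.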

Measured: AC50

Chain of E-selectin (Homo sapiens) (P16581 whole entry, looked up): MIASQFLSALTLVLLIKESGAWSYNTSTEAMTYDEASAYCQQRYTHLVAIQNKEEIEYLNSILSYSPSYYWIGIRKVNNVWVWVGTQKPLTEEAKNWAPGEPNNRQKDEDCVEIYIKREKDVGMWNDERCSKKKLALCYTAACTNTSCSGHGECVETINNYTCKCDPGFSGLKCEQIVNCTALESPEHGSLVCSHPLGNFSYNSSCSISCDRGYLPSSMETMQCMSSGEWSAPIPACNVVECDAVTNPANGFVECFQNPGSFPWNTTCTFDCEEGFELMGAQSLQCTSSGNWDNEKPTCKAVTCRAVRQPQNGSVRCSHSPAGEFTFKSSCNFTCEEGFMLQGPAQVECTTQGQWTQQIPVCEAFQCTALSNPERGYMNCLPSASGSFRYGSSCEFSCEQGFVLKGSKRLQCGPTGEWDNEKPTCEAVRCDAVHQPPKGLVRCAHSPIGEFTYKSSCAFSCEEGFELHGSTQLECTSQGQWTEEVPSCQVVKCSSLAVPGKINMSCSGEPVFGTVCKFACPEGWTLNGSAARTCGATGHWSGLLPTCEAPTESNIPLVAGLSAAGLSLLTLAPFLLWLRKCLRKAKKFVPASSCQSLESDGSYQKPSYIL

CC(C)c1ccc(C(=O)N=C(N)N)cc1S(C)(=O)=O
not listed: [18] | [19]
inactive: all other assays above

C=CCc1ccc(O)c(OC)c1
not listed: [9]
inactive: all other assays above

COCCOCCOC
not listed: [5] | [19]
inactive: all other assays above

Nc1ccc2c(c1)C(=O)c1ccccc1C2=O
not listed: [5] | [9] | [13] | [19]
inactive: all other assays above

Cc1ccc(Cl)cc1
not listed: [5] | [9] | [18]
inactive: all other assays above

CCc1c(C(=O)NN2CCCCC2)nn(-c2ccc(Cl)cc2Cl)c1-c1ccc(Br)cc1
inactive: [7]
active: [1] 3.75 µM | [2] 2.85 µM | [3] 3.54 µM | [4] 4.28 µM | [6] 2.3 µM | [8] 13.1 µM | [10] 9.35 µM | [19] 5.8 µM | [11] 6.72 µM | [12] 13 µM | [13] 4.31 µM | [14] 7.27 µM | CD40, CD40 (gene 958) 12.3 µM | [15] 7.44 µM | [16] 5.2 µM | [17] 9.94 µM

Cc1nc(C)nc(N2C[C@@H](C)N(c3ccnc([C@@H](C)O)n3)[C@@H](C)C2)n1
not listed: [5] | [9] | [19]
inactive: all other assays above

NS(=O)(=O)c1cc2c(cc1Cl)NCNS2(=O)=O
not listed: [5] | [18] | [19]
inactive: all other assays above

Oc1ccc2c(c1)OC[C@@H](N1CCC(O)(c3ccc(F)cc3)CC1)[C@H]2O
not listed: [5] | [9] | [18]
inactive: all other assays above

CCCCc1ccc2c(n1)[C@@H](c1ccc(OC)cc1C[C@H](C)C(=O)O)[C@H](C(=O)O)[C@H]2c1ccc2c(c1)OCO2
not listed: [5] | [9]
inactive: all other assays above

Cc1oc(-c2ccccc2)nc1CCOc1cccc2c1ccn2CCC(=O)O
not listed: [19]
inactive: all other assays above

CCCCN(CCCC)CCCC
not listed: [9] | [18] | [19]
inactive: all other assays above

C[Si]1(C)O[Si](C)(C)O[Si](C)(C)O[Si](C)(C)O1
not listed: [9] | [18]
inactive: all other assays above
